# Compounds with a hit are over-represented: about 6.2% of the library has one in this group of screens.
# HT1080-NT tox – kills 2HG-producing HT-1080-NT fibrosarcoma cells; HT-1080-NT fibrosarcoma viability, CellTiter-Glo ATP luminescence, 48 h; Potency, µM (doses to about 46.1 µM), usual class: cytotoxic; hit rate 1.6% among 360,000;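 further: NT is the 2HG producing partner of a matched IDH1 knockdown line; nearly all actives have a fitted effect of over 55% in size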
#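 Compounds were tested in concentration-response format on HT-1080-NT cells for 48 hours at 37 degrees C. Cell viability came from CellTiter-Glo luminescence; curves were classified by r2, response magnitude and activity.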
# KB-V1 MDR tox – KB-V1 MDR subline cytotoxicity. KB-V1 MDR cells viability, CellTiter-Glo, 72 h. Potency, µM (doses to about 46.1 µM), hits mostly cytotoxic. hit rate 3.4% among 400,000. AID 1347076; further: nearly all actives have a fitted effect of over 60% in size
#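 KB-V1 MDR subline cells in DMEM (phenol-red free, 10% FBS) exposed to compounds in qHTS concentration series for 72 h at 37 degrees C. Viability read by CellTiter-Glo luminescence; concentration-effect curves fitted after normalization and correction.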
# KB-3-1 cytotox – KB-3-1 parental cell cytotoxicity; AID 1347075; KB-3-1 viability, CellTiter-Glo ATP luminescence, 72 h; Potency, µM (top dose mostly 46.1 µM), most hits filed as cytotoxic; hit rate 1.4% among 400,000; further: nearly all actives have a fitted effect of over 60% in size
#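 72 h, 37 °C compound treatment of KB-3-1 parental cells; CellTiter-Glo added, 10 min, luminescence read. Data corrected against DMSO-only plates and normalized before curve fitting.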
# ATXN2 expr inh – reduces ATXN2 reporter expression in HEK-293 cells; AID 1745845; HEK-293 ATXN2-luciferase reporter, luminescence, 24 h; Potency, µM (titrated, usually from 57 µM), most hits filed as inhibitors; hit rate 0.72% among 360,000; further: nearly all actives have a fitted effect of over 55% in size
#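 qHTS (up to 57 uM final) was run with 24 h compound exposure of reporter cells at 37 °C. Each well was multiplexed: SteadyGlo luminescence measured ATXN2-luciferase expression after a fluorogenic Gly-Phe-AFC viability readout (25 uM final).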
# S2 tox – reduces viability in counter-screen for ATXN expression inhibitors; S2 cells (HEK-293 line with an ATXN2-luciferase reporter) viability, CellTiter-Fluor protease fluorescence, 24 h; Potency, µM (top dose mostly 56.7 µM), usual class: cytotoxic; hit rate 0.49% among 400,000; further: nearly all actives have a fitted effect of over 40% in size
# HT1080 IDH1KD tx – HT-1080 IDH1 knockdown cell toxicity (counter line); HT-1080 IDH1 knockdown viability, ATP luminescence, 48 h; Potency, µM (top dose mostly 46.1 µM), usual class: cytotoxic; hit rate 2% among 360,000; AID 686971
#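 IDH1KD HT-1080 cells, 750/well, RPMI + 5% FBS; compound pinned after 2 h settling; 48 h, 37 °C; CellTiter-Glo luminescence; % activity normalised to DMSO and no-cell wells; curves fitted, classed by r2 and efficacy.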
# A number is an active result; n = inactive; u = inconclusive; x = no result given. The call rests on the fitted dose curve; in most records, active means well fitted curve in the direction sought with a large enough effect; inconclusive means small, poorly fitted or top-dose-only effect, or another doubt; inactive means no such curve, though single readings can be large; an effect the other way counts as inactive or inconclusive.
SMILES,HT1080-NT tox,KB-V1 MDR tox,KB-3-1 cytotox,ATXN2 expr inh,S2 tox,HT1080 IDH1KD tx
CCOc1cc(/C=N/Nc2nc(-c3cccc(S(=O)(=O)N4CCCC4)c3)cs2)ccc1O,n,13µM,n,u,x,n
COc1cc2c(cc1OC)C1Cc3ccc(OC)c(OC)c3CN1CC2 (stereo not drawn),n,n,n,n,n,n
CN(Cc1cnn(Cc2ccccc2)c1)C(=O)c1cccc(S(=O)(=O)N2CCOCC2)c1,u,n,15µM,n,u,u
COCCOC(=O)c1[nH]c2c(c1C)C(=O)CC(c1ccc(F)cc1)C2 (stereo not drawn),u,u,7.3µM,n,u,23µM
O=C(c1ccc2c(c1)OCCO2)C1CCN(C(=O)c2ccc(F)c(F)c2)CC1,n,5.8µM,u,n,n,u
CCCCn1c(CCC(=O)O)nc2c1c(=O)[nH]c(=O)n2CCC,n,n,n,n,n,n
Cc1c(C(=O)N(Cc2ccc(Cl)cc2)C2CCS(=O)(=O)C2)oc2ccccc12 (stereo not drawn),u,8.2µM,u,n,n,n
Nc1ccc(N(c2ccccc2)c2ccc(N)cc2)cc1,16.4µM,u,u,u,n,20.6µM
C#CCNC(=O)C[C@@H]1C[C@@]2(C(=O)OC)CC(C)(C)CC=C2N(Cc2ccco2)C1=O,n,u,n,x,x,n
CC(C)Cc1ccc(C(=O)Nc2ccc(Cc3ccncc3)cc2)o1,n,n,n,n,n,n
COc1ccccc1CNS(=O)(=O)c1ccc(-c2cc(C)no2)cc1,4.1µM,u,1.3µM,x,n,2.1µM

# Screens: PubChem BioAssay, National Center for Advancing Translational Sciences (NCATS)
